Screens from PubChem BioAssay.
TDP1 inh: inhibitors of human tyrosyl-DNA phosphodiesterase TDP1. Q9NUW8. recombinant TDP1, AlphaScreen DNA substrate cleavage. Potency, µM (highest dose often 130 µM), actives largely listed as inhibitors. actives 0.28% (n = 350,000). AID 485290; also: nearly all actives have a fitted effect of over 40% in size
Target sequence (Q9NUW8 whole entry, looked up): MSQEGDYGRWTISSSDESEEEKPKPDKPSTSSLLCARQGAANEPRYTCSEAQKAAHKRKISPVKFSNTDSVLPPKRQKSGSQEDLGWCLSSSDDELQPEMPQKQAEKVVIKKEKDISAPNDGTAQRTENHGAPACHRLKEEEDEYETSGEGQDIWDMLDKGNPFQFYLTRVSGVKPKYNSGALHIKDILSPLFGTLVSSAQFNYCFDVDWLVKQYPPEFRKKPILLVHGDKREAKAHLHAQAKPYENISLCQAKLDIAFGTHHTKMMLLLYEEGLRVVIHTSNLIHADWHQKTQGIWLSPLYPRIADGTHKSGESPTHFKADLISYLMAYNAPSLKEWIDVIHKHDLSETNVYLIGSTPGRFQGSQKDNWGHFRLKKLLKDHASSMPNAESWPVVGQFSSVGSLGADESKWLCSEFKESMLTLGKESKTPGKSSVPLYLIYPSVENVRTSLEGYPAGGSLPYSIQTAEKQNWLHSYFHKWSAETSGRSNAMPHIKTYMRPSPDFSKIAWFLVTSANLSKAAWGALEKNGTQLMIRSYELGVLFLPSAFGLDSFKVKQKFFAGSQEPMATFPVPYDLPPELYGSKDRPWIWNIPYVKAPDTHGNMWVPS
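Enzyme-compound mixtures sat 15 min at room temperature, followed by a 5 min reaction with 15 nM final substrate and 10 min with AlphaScreen beads. Recombinant human Tdp1 was used at 1 nM final.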
IL1B secr inh: inflammasome signaling inhibition, IL-1 beta readout; actives 4.7% (n = 360,000); THP-1 LPS/ATP IL-1B secretion, AlphaLISA, 16 h; hits give low values; activity change, % at 57.5 µM; in the data active = activity change below about -50%; inconclusive = mostly about -30% to -49%
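Secreted IL-1B measured by AlphaLISA bead assay after 16 h compound exposure of THP-1 cells; compounds (final up to 57.5 uM) added 1 h before LPS (250 ng/mL) and ATP (1.25 mM) stimulation; lower signal means less secretion.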
ELG1 repair inh: ELG1-dependent DNA repair inhibition | HEK293T ELG1-luciferase reporter, luminescence, 16 h; DNA damage induced by 5-fluorouridine | Potency, µM (titrated, usually from 46.1 µM), usual class: inhibitors | actives 2.3% (n = 330,000) | AID 504467; also: nearly all actives have a fitted effect of over 55% in size
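Luminescence from the luciferase reporter, measured 30 min after ONE-Glo reagent at room temperature, was the read-out. Beforehand, 2,000 cells per well were exposed for 16 hr at 37 °C to 5-fluorouridine together with compound or vehicle.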
TDP1 cell CPT: DT40-hTDP1 cell growth loss with CPT; chicken DT40 Tdp1-/-;hTDP1 cells + 20 nM CPT, ATP luminescence, 48 h; Potency, µM (doses to about 46.2 µM), actives largely listed as inhibitors; actives 12% (n = 420,000); also: nearly all actives have a fitted effect of over 55% in size
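Chicken DT40 Tdp1-/- cells complemented with human TDP1, 400 cells/well, exposed to compounds plus 20 nM camptothecin for at least 48 h at 37 C; viability read as ATP content by CellTiter-Glo luminescence.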
DT40 TDP1 no CPT: qHTS for Inhibitors of human tyrosyl-DNA phosphodiesterase 1 (TDP1): qHTS in cells in absence of CPT; DT40 Tdp1-/- hTDP1 cells, no CPT, ATP luminescence, 48 h; Potency, µM (highest dose often 46.2 µM), usual class: inhibitors; actives 15% (n = 420,000); also: nearly all actives have a fitted effect of over 55% in size
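Chicken DT40 Tdp1-/- cells stably complemented with human TDP1 were seeded at 400 cells/well with DMSO in place of 20 nM camptothecin. After compound pinning, cells grew at least 48 hr at 37 °C; viability read by CellTiter-Glo luminescence.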
Giardia kill: Giardia lamblia killing | actives 0.15% (n = 340,000) | activity change, % at 7.66 µM, hits read low | Giardia lamblia trophozoite viability; in the data active = activity change below about -80%; inconclusive = between about -30% and that limit;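 also: parasites exposed to compound for two days anaerobically before the ATP read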
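Trophozoite viability was measured as ATP-dependent luminescence, read 15-30 min after reagent addition. Before that, parasites at 100 cells/well were exposed to compounds for 48 h, anaerobically, at 37 deg C.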
Numbers stand for hits; i = inactive; ? = inconclusive; nt = no result shown. Only some compounds are listed: those with a hit (about 19% of all), similar ones and a draw of the others. Unless noted, calls follow the shape of the dose curve; as a rule, active = well fitted curve in the direction sought with a large enough effect; inconclusive = small, poorly fitted or top-dose-only effect, or another doubt; inactive = no such curve, though single readings can be large; an effect the other way counts as inactive or inconclusive.

SMILES | TDP1 inh | IL1B secr inh | ELG1 repair inh | TDP1 cell CPT | DT40 TDP1 no CPT | Giardia kill
Cn1cc(CN(C(=O)Nc2ccc(Cl)c(Cl)c2)C2CCCCC2)c2ccccc21 | i | nt | nt | 2.3µM | 4.1µM | nt
Clc1cccc(-c2nc3ccc(Cl)cn3c2Cc2ccccc2)c1 | nt | i | nt | ? | 16.4µM | nt
Cn1c(=O)c2c(-c3ccccc3)n3c(c2n(C)c1=O)C(c1ccccc1[N+](=O)[O-])Nc1ccccc1-3 (stereo unspecified) | i | nt | nt | 23µM | i | nt
Cc1ccc(C)c(C(=O)c2c(N)c(-c3nc(-c4ccc5c(c4)OCO5)cs3)c3ccccn23)c1 | i | nt | nt | ? | ? | nt
COc1ccc(CNC(=O)c2sc3nc4c(c(C(F)(F)F)c3c2N)CCC4)cc1OC | i | ? | ? | ? | 16µM | i
Cc1nn(-c2ccccc2)c(Cl)c1/C=N/NC(=O)c1[nH]ncc1Br | i | i | ? | ? | ? | i
CC1(C)Oc2ccc3ccc(=O)oc3c2/C(=C/Nc2ccc(O)cc2)C1=O | i | -81 | ? | i | ? | i
CC(C)Oc1ccc(S(=O)(=O)N2CCOCC2)cc1NC(=O)CC1CC2CCC1C2 (stereo unspecified) | nt | i | nt | i | ? | nt
O=S(=O)(Nc1ncccn1)c1ccc(NC(=S)N2CCN(c3cccc(C(F)(F)F)c3)CC2)cc1 | nt | i | nt | i | i | i
O=C(Cc1cccc2ccccc12)N/N=C1\CCCc2ccccc21 | i | i | ? | ? | 16µM | i
COc1cc2c(cc1OC)-c1nnc(-c3cccs3)n1C1(CCCC1)C2 | i | i | i | 20.6µM | 20.6µM | i
C=CCOC1=CS(=O)(=O)N(Cc2ccc(Br)cc2)c2ccc(Br)cc21 | nt | i | i | 16µM | ? | i
COC(=O)c1ccc2nc(C)cc(Nc3ccc(O)cc3)c2c1 | nt | nt | nt | 21µM | 15µM | nt
C=CCNc1nc2c(c(=O)[nH]c(=O)n2C)n1CCOc1ccccc1 | nt | i | i | i | ? | i
O=C(NCc1ccccc1F)c1cccc(NC(=O)N2CCSc3ncccc32)c1 | i | nt | nt | 23µM | ? | nt
CC(C)(C)Nc1oc(-c2ccccc2)nc1-c1cccc2ccccc12 | i | nt | nt | nt | nt | nt
COC(CNC(=O)c1cnn2c(C)c(Cc3ccccc3)c(C)nc12)OC | i | ? | ? | ? | 16µM | i
CCc1cccc(C)c1NC(=O)C1CCCN1S(=O)(=O)c1cccc2nsnc12 (stereo unspecified) | i | nt | nt | ? | ? | nt
Cc1onc(-c2ccccc2)c1C(=O)N1CCCc2ccccc21 | i | i | i | ? | 16.4µM | i
CCC(C)NCCOc1ccc(C)cc1[N+](=O)[O-] (stereo unspecified) | nt | -54 | i | i | i | i
O=S(=O)(c1cccc(COc2c(Cl)cccc2Cl)c1)N1CCOCC1 | i | i | i | ? | ? | i
COc1cc(OC)cc(C(=O)NC2CCN(CCCOc3ccccc3)CC2)c1 | i | -52 | i | i | i | i
CCOC(=O)c1cccc(NC(=O)CCc2nc(-c3ccccc3F)no2)c1 | i | i | i | 23µM | ? | i
CCOc1ccc(Cl)cc1-c1cc(C(=O)Nc2ccc(Br)cc2)[nH]n1 | nt | i | nt | 23.1µM | 18.4µM | nt
Cn1c(=O)c2c(nc(NCCc3ccccc3)n2Cc2ccc(Cl)c(Cl)c2)n(C)c1=O | nt | nt | nt | ? | 6.5µM | nt
SMILES | TDP1 inh | IL1B secr inh | ELG1 repair inh | TDP1 cell CPT | DT40 TDP1 no CPT | Giardia kill
CNS(=O)(=O)c1cn(CC(=O)NCc2ccc(OC)cc2)cc1S(=O)(=O)NC | nt | i | i | i | i | i
Cc1nn(-c2ccccc2)c2c1C1(C(=O)N3c4c(cccc41)C(C)CC3(C)C)C(C#N)=C(N)O2 (stereo unspecified) | i | i | i | ? | ? | i
CCCSc1ncc(Cl)c(C(=O)Nc2sc3c(c2C(=O)NCCCOC)CCCC3)n1 | nt | nt | nt | 13µM | 11µM | nt
O=C(N/N=C/c1ccc(OC(F)F)cc1)c1cccc(S(=O)(=O)N2CCOCC2)c1 | i | i | i | i | i | i
CC(NCC(=O)Nc1ccccc1C(=O)NC1CC1)c1ccc(Cl)cc1 (stereo unspecified) | nt | ? | nt | ? | 12µM | nt
CCOc1ccc(NC(=O)Nc2ccc3c(c2)N(C)C(=O)CS3)cc1 | i | i | ? | ? | ? | i
O=C(CN1C(=O)NC2(CCCC2)C1=O)Nc1cc(Cl)ccc1Oc1ccccc1 | i | i | i | ? | ? | i
CCN1CCN(C(=O)c2cnn(-c3ccc(F)cc3F)c2C2CCN(C(=O)OC(C)(C)C)CC2)CC1 | i | nt | nt | i | i | nt
Cc1ccc(C(=O)NNC(=O)c2ccccc2)cc1S(=O)(=O)N1CCCCC1 | i | i | i | i | i | i
CCCc1ccc(OCc2nc(-c3ccc(NC(=O)c4ccco4)cc3)no2)cc1 | ? | i | ? | ? | ? | i
COCC1CCCCN1Cc1cn[nH]c1-c1ccc2cc(OC)ccc2c1 (stereo unspecified) | i | i | i | i | ? | i
CSc1nnc(CNC(=O)c2cccc3ccccc23)n1-c1ccccc1C | nt | nt | nt | i | i | nt
C[C@@H]1CN([C@H](C)CO)C(=O)CCCn2nncc2CO[C@H]1CN(C)C(=O)c1ccncc1 | nt | i | nt | i | i | nt
OC(c1ccccc1)(C1CCCCC1)C(CN1CCOCC1)c1ccccc1 (stereo unspecified) | nt | i | i | 18.4µM | 23.1µM | i
COc1cccc(N2CCN(C(=S)Nc3ccccc3)CC2)c1 | nt | i | i | i | i | i
COC(=O)C1=C(C)N=C2SCCC(=O)N2C1/C=C/c1ccccc1 (stereo unspecified) | i | i | i | i | i | i
CCCOc1ccc(CCCN=C(N)N)cc1Cl | i | -90.2 | 13µM | 2.06µM | 2.06µM | i
CCN1C(=O)[C@H]2[C@@H](c3ccc(-c4ccc(OC)cc4)c(OC)c3)N[C@@](Cc3ccccc3)(C(=O)OC)[C@H]2C1=O | i | i | i | ? | ? | i
Cc1ccc(Cl)cc1N1CCN(C(=O)c2ccc3c(c2)N(Cc2ccccc2)CCS3)CC1 | i | nt | nt | 16µM | 23µM | nt
CCOc1ccc(NC(=O)CSc2ncc3c(n2)-c2ccc(Cl)cc2N(Cc2ccccc2)S3(=O)=O)cc1 | i | nt | nt | i | i | nt
CCOC(=O)C1=C(CS(=O)(=O)c2ccc(Br)cc2)NC(=O)NC1c1ccccc1 (stereo unspecified) | i | nt | nt | 21µM | ? | nt
CC1CC(C)CN(CC(C)(C)NS(=O)(=O)c2ccc(Cl)cc2)C1 (stereo unspecified) | i | i | i | ? | ? | i
CCN1C(C(=O)c2ccccc2)=C(OC(=O)c2ccccc2OC)c2ccccc2S1(=O)=O | nt | nt | nt | 4.61µM | 3.26µM | nt
